Data as given in PubChem BioAssay (Tox21).
Several values for one entry are separate records, joined by “and”; a condition that tells them apart may be missing. Identical values can stand only once. A number with no mark means an inactive call. Results filed as inconclusive are left out. A call without a number means that no potency is given here. Activity calls are given as the source filed them. Unless noted, calls follow the shape of the dose curve; as a rule, active = well fitted curve in the direction sought with a large enough effect in the repeat runs; inconclusive = weak or mixed curves; inactive = no such curve, though single readings can be large; an effect the other way counts as inactive or inconclusive.

Legend:
[1] = qHTS assay to identify small molecule antagonists of the estrogen related receptor (ERR) signaling pathway from Tox21 library - cell viability counter screen (AID 1224834); also: nearly all actives have a fitted effect of over 30% in size; also: potency is read from the fitted curve at half-maximal effect
How it was run: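 Viability readout (CellTiter-Fluor fluorescence, 30 min at 37 C) multiplexed with the ERR assay; cells treated 17.5 h at 37 C with compounds delivered in DMSO.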

[2] = target: Luciferin 4-monooxygenase (Photinus pyralis) (UniProt P08659); test: qHTS assay to identify small molecule inhibitors of firefly luciferase (AID 1224835); also: nearly all actives have a fitted effect of over 25% in size; also: potency is read from the fitted curve at half-maximal effect
Sequence of Luciferin 4-monooxygenase (Photinus pyralis) (P08659 whole entry, looked up): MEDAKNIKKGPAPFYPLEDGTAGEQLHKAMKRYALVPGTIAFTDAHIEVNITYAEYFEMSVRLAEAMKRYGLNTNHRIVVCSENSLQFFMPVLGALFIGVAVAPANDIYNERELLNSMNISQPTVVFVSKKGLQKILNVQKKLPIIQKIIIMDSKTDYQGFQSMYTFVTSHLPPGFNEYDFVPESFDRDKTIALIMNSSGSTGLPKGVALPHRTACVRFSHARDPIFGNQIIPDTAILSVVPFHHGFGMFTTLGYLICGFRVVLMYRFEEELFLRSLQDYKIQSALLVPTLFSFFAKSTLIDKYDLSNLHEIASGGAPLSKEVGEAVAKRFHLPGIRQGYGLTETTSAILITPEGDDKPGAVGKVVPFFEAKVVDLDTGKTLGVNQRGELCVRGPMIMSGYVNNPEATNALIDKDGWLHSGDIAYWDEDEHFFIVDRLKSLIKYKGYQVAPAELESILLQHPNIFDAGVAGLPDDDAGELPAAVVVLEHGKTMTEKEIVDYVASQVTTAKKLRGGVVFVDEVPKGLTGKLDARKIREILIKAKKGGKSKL
How it was run: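 Quantitative HTS format; KM concentrations of both substrates. Purified P. pyralis FLuc activity quantified from luminescence images.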

[3] = qHTS assay to identify small molecule agonists of the constitutive androstane receptor (CAR) signaling pathway - cell viability counter screen (AID 1224836); also: nearly all actives have a fitted effect of over 45% in size
How it was run: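 Counter screen multiplexed with the CAR reporter readout: HepG2 cells co-transfected with hCAR and the CYP2B6-2.2kb construct receive a 15-concentration compound series and 0.75 uM PK11195 (final), then CellTiter-Fluor fluorescence is read after 23 h.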

[4] = target: Nuclear receptor subfamily 1 group I member 3 (Homo sapiens) (UniProt Q14994); test: qHTS assay to identify small molecule antagonists of the constitutive androstane receptor (CAR) signaling pathway (AID 1224838);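 also: HepG2 cells stably expressing hCAR with CYP2B6 luciferase reporter stimulated by CITCO; nearly all actives have a fitted effect of over 40% in size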; also: potency is read from the fitted curve at half-maximal effect
Sequence of Nuclear receptor subfamily 1 group I member 3 (Homo sapiens) (Q14994 whole entry, looked up): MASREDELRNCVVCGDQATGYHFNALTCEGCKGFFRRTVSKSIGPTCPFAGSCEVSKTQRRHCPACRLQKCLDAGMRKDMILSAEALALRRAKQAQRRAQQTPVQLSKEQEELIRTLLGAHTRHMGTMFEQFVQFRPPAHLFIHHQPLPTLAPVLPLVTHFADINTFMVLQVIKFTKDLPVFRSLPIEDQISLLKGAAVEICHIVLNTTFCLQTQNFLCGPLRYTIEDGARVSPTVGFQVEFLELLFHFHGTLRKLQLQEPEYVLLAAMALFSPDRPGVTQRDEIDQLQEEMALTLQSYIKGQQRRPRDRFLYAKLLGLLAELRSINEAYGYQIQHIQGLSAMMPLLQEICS
How it was run: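 Quantitative HTS in double-stable HepG2-CYP2B6-hCAR cells. After 4 h plating, cells get compound (15 concentrations) and CITCO at 50 nM final, incubate 24 h at 37 C, then ONE-Glo luminescence is read.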

[5] = target: Nuclear receptor subfamily 1 group I member 3 (Homo sapiens) (UniProt Q14994); test: qHTS assay to identify small molecule agonists of the constitutive androstane receptor (CAR) signaling pathway (AID 1224839); also: nearly all actives have a fitted effect of over 15% in size
How it was run: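 A 15-concentration quantitative screen uses HepG2 cells co-transfected stably with human CAR and CYP2B6-2.2kb reporter. Treatment lasts 24 h with 0.75 uM PK11195 final present; ONE-Glo luminescence is the signal.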

[6] = qHTS assay to identify small molecule antagonists of the estrogen related receptor signaling pathway with the pleiotropic PPARgamma coactivator (PGC) from Tox21 10K library - cell viability counter screen (AID 1224840; active = well fitted cell-killing curve with a large enough effect in the repeat runs, not every such curve was filed as active; also: nearly all actives have a fitted effect of over 40% in size; also: potency is read from the fitted curve at half-maximal effect)
How it was run: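 Compounds in DMSO, alongside positive and negative controls, were pinned onto PGC/ERR cells (2,000 per well). Exposure lasted 17.5 hours at 37 C, followed by a 30-minute CellTiter-Fluor incubation and fluorescence reading.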

[7] = target: Thyrotropin receptor (Homo sapiens) (UniProt P16473); test: qHTS assay to identify small molecule agonists of the thyroid stimulating hormone receptor (TSHR) signaling pathway (AID 1224843; calls by dose curve; also: nearly all actives have a fitted effect of over 45% in size)
Sequence of Thyrotropin receptor (Homo sapiens) (P16473 whole entry, looked up): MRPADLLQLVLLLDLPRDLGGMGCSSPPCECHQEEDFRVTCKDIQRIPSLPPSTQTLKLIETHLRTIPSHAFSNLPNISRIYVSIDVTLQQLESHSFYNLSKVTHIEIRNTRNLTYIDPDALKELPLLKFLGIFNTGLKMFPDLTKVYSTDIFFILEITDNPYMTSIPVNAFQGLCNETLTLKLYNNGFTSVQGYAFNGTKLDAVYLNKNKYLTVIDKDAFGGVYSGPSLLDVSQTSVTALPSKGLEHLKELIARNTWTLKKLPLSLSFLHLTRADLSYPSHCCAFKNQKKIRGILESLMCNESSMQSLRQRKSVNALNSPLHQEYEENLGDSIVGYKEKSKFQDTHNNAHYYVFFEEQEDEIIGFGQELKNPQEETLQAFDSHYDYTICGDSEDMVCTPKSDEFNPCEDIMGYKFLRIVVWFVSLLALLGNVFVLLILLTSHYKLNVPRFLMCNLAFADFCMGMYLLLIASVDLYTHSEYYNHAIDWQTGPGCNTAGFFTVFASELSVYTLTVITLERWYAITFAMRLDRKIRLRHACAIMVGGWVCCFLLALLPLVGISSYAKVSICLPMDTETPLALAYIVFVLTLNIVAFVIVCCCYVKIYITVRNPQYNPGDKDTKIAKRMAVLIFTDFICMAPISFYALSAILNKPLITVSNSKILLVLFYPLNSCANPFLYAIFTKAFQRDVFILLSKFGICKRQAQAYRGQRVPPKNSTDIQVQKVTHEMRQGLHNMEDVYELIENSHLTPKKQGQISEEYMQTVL
How it was run: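 TSHR-expressing HEK293 cells (800 per well) were exposed to compounds for 30 min at room temperature. cAMP was then detected by HTRF competition with cAMP-d2 and anti-cAMP cryptate, read after 1 h at room temperature. Fifteen concentrations, triplicate.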

[8] = qHTS assay to identify small molecule agonists of H2AX - cell viability counter screen (AID 1224847; calls by dose curve; also: nearly all actives have a fitted effect of over 30% in size; also: potency is read from the fitted curve at half-maximal effect)
How it was run: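 We seed wild-type CHO-K1 cells overnight, treat them for 3 hr at 37C with compounds in 15-concentration series, and quantify remaining viability by CellTiter-Glo luminescence.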

[9] = qHTS RealTime-Glo MT Cell Viability Assay in HepG2 cells - 24 hour (AID 1224867); also: nearly all actives have a fitted effect of over 50% in size; also: potency is read from the fitted curve at half-maximal effect
How it was run: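 Cell number in HepG2 cultures estimated from NanoLuc luminescence generated by metabolic reduction of a prosubstrate by living cells. The homogeneous, nonlytic format allowed repeated reads at 0, 8, 16, 24, 32 and 40 h of compound exposure.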

[10] = qHTS RealTime-Glo MT Cell Viability Assay in HEK293 cells - 32 hour (AID 1224868); also: nearly all actives have a fitted effect of over 50% in size; also: potency is read from the fitted curve at half-maximal effect
How it was run: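 Homogeneous bioluminescent viability format in HEK293 cells (600 cells/well). Following 5 h at 37 C/5% CO2, 23 nL compound was pintooled; the signal was measured repeatedly during 40 h incubation.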

[11] = A CellTox Green Cytotoxicity Assay to monitor cytotoxicity in HEK293 cells - 0 hour (AID 1224869); also: nearly all actives have a fitted effect of over 50% in size
How it was run: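 Each value comes from one timepoint of a single continuous run in which HEK293 cells with CellTox Green were exposed to compound for up to 40 h at 37 C, dye fluorescence rising with cell death.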

[12] = qHTS assay to identify small molecule antagonists of the estrogen related receptor signaling pathway with the pleiotropic PPARgamma coactivator (PGC) from Tox21 10K library (AID 1224841; call rule not given here; also: actives are mostly falling curves and most rising ones were filed inactive; nearly all actives have a fitted effect of over 50% in size)
How it was run: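 Compound exposure ran 18 hours at 37 C in PGC/ERR cells (2,000/well) that had first rested 6 hours in a 37 C/5% CO2 incubator. Luciferase activity was then detected with One-Glo after a 30-minute room-temperature step.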

[13] = qHTS assay to identify small molecule agonists of the estrogen related receptor signaling pathway with the pleiotropic PPARgamma coactivator (PGC) from Tox21 10K library (AID 1224842); also: nearly all actives have a fitted effect of over 15% in size
How it was run: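 PGC/ERR reporter cells (NTP line) were seeded 2,000 per well, rested 6 h at 37 C/5% CO2, then pin-dosed with compounds in DMSO for 18 h at 37 C; luciferase read by One-Glo luminescence after 30 min at room temperature.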

[14] = qHTS assay to identify small molecule agonists of the hypoxia (HIF-1) signaling pathway - cell viability counter screen (AID 1224844; calls by dose curve; also: nearly all actives have a fitted effect of over 50% in size; also: potency is read from the fitted curve at half-maximal effect)
How it was run: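 Luminescent ATP content (CellTiter-Glo, 30 min, room temperature) served as the viability measure in HRE-bla ME-180 cells exposed to compounds for 17 hrs in low-serum medium (0.5% dialyzed FBS).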

[15] = qHTS assay to identify small molecule agonists of the hypoxia (HIF-1) signaling pathway (AID 1224846; active = well fitted activation curve with a large enough effect in the signal ratio in the repeat runs, not every such curve was filed as active; the % refers to the signal ratio)
How it was run: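 Measured by blue/green FRET after loading CCF4-AM: beta-lactamase expressed from a hypoxia response element in ME-180 cells. Test agents were delivered in DMSO and left 17 hrs; cells had been plated 5 hrs earlier in low-serum (0.5% dialyzed FBS) medium.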

[16] = qHTS assay to identify small molecule antagonists of the estrogen related receptor (ERR) signaling pathway from Tox21 library (AID 1224848); also: nearly all actives have a fitted effect of over 50% in size
How it was run: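 Cells: ERR line, 2,000/well; 6 h preincubation 37 C/5% CO2. Cpd in DMSO via pin tool; 18 h, 37 C. ONE-Glo, 30 min RT, luminescence.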

[17] = qHTS assay to identify small molecule agonists of the estrogen related receptor (ERR) signaling pathway from Tox21 library (AID 1224849; calls by dose curve; also: nearly all actives have a fitted effect of over 15% in size); conditions: ERR reporter cell line, ONE-Glo luciferase, 18 h
How it was run: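 We plated ERR reporter cells, waited 6 h, added compounds in DMSO by pin tool and incubated them 18 h at 37 C. ONE-Glo was then added and luminescence read after 30 min.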

[18] = qHTS assay to identify small molecule agonists of H2AX (AID 1224845; active = well fitted activation curve with a large enough effect in the signal ratio in the repeat runs, not every such curve was filed as active; the % refers to the signal ratio)
How it was run: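 Wild-type CHO-K1 cells plated overnight, then exposed 3 hr at 37C to compounds at 15 concentrations (0.76% DMSO). Lysed, then HTRF anti-pH2AX(S139)-cryptate/anti-H2AX-d2 detection after 24 hr at room temperature; emissions 665 and 620 nm.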

[19] = qHTS assay to identify small molecule antagonists of the constitutive androstane receptor (CAR) signaling pathway - cell viability counter screen (AID 1224837); also: nearly all actives have a fitted effect of over 45% in size; also: potency is read from the fitted curve at half-maximal effect
How it was run: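 Fluorescence from CellTiter-Fluor served as the viability signal. Human hepatoma HepG2 cells stably bearing hCAR and CYP2B6-2.2kb received compound plus CITCO (50 nM final) for 23 hr.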

[20] = qHTS RealTime-Glo MT Cell Viability Assay in HepG2 cells - 40 hour (AID 1224870); also: nearly all actives have a fitted effect of over 50% in size
How it was run: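 HepG2 cells mixed with RealTime-Glo MT reagents (NanoLuc plus cell-permeant prosubstrate) were seeded at 600 cells/well, incubated 5 h at 37 C/5% CO2, then pinned with compounds in DMSO; nonlytic luminescence tracked viability during 40 h treatment.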

O=C1c2ccccc2C(=O)N1SC1CCCCC1
Potency [1]: 68.6 µM (active) | Potency [2]: 25.2 µM (active) and 17.8 µM (active) | Potency [3]: inactive | Potency [4]: 68.5 µM (active) | Potency [5]: inactive | Potency [6]: inactive | Potency [7]: inactive | Potency [8]: 89.7 µM (active) and 89.8 µM (active) | Potency [9]: 38.9 µM (active) | Potency [10]: 24.5 µM (active) and 38.9 µM (active) | Potency [11]: inactive

Cc1ccc(C(C)C)cc2c(C)ccc1-2
Potency [1]: inactive | Potency [2]: inactive | Potency [3]: inactive | Potency [4]: inactive | Potency [6]: inactive | Potency [12]: inactive | Potency [13]: inactive | Potency [7]: inactive | Potency [14]: inactive | Potency [15]: inactive | Potency [8]: inactive | Potency [16]: inactive | activity change, positive = activation ([17]; at 42.5 µM (top of the series)): -2.57% | Potency [9]: inactive | Potency [10]: inactive | Potency [11]: inactive

OCCN1CCN(CCCN2c3ccccc3Sc3ccc(C(F)(F)F)cc32)CC1
Potency [1]: 29.8 µM (active) | Potency [2]: inactive | Potency [4]: inactive | Potency [5]: inactive | Potency [6]: 29.8 µM (active) | Potency [12]: inactive | Potency [7]: inactive | Potency [14]: 19 µM (active) | Potency [18]: inactive | activity change, positive = activation ([17]; at 42.5 µM (top of the series)): -32% | Potency [9]: 26.8 µM (active) | Potency [10]: 23.9 µM (active) | Potency [11]: inactive

CCCCN(CCCC)CC(O)c1cc(Cl)cc2c1-c1ccc(Cl)cc1/C2=C/c1ccc(Cl)cc1 (stereo not drawn)
Potency [1]: 26.6 µM (active) | Potency [2]: inactive | Potency [3]: inactive | Potency [4]: inactive | Potency [7]: inactive | Potency [14]: inactive | Potency [15]: inactive | activity change, positive = activation ([17]; at 42.5 µM (top of the series)): -23.2% | Potency [10]: inactive | Potency [11]: inactive

O=S(=O)(O)c1ccc(N=Nc2c(O)ccc3ccccc23)cc1
Potency [1]: 27.3 µM (active) | Potency [2]: 35.6 µM (active) | Potency [19]: 30.6 µM (active) | Potency [4]: inactive | Potency [5]: inactive | Potency [6]: 48.6 µM (active) | Potency [14]: 12.3 µM (active) | Potency [15]: inactive | Potency [11]: inactive

CC(C)NC[C@@H](O)COc1ccc(CC(N)=O)cc1
Potency [1]: inactive | Potency [2]: inactive | Potency [3]: inactive | Potency [19]: inactive | Potency [6]: inactive | Potency [7]: inactive | Potency [14]: inactive | Potency [8]: inactive | Potency [9]: inactive | Potency [10]: inactive | Potency [11]: inactive | Potency [20]: inactive

Clc1ccnc(Cl)n1
Potency [1]: inactive | Potency [2]: inactive | Potency [3]: inactive | Potency [4]: inactive | Potency [5]: inactive | Potency [6]: inactive | Potency [18]: inactive | Potency [8]: inactive | Potency [16]: inactive | activity change, positive = activation ([17]; at 92.4 µM (top of the series)): -1.53% | Potency [9]: inactive | Potency [10]: inactive | Potency [11]: inactive | Potency [20]: inactive

Cc1cc(-n2nc3ccc(Cl)cc3n2)c(O)c(C(C)(C)C)c1
Potency [1]: inactive | Potency [2]: inactive | Potency [3]: inactive | Potency [4]: inactive | Potency [5]: inactive | Potency [6]: inactive | Potency [12]: inactive | Potency [13]: inactive | Potency [7]: inactive | Potency [14]: inactive | Potency [18]: inactive | Potency [8]: inactive | Potency [16]: inactive | activity change, positive = activation ([17]; at 42.5 µM (top of the series)): 2.34% | Potency [9]: inactive | Potency [10]: inactive | Potency [11]: inactive | Potency [20]: inactive
